Screen size: about 290,000 compounds; about 2,600 (0.9%) were called active. Only a selection was taken, and actives are over-represented in it overall. A number with no mark means an inactive call.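 Rule for the calls: active = inhibition above the mean of all tested compounds plus 3 SD, cutoff set per screening run (cut at about 7.5% in these data); inactive = the rest.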
Tested on: VIM-2 metallo-beta-lactamase (Pseudomonas aeruginosa)
Experiment: VIM-2 metallo-beta-lactamase inhibitors, primary screen, biochemical, epi-absorbance readout, Pseudomonas aeruginosa enzyme (AID 1527);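 note: red hydrolysis product quenches plate fluorescence so inhibitors raise well fluorescence; 0% = enzyme with DMSO and 100% = DMSO without enzyme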
Conditions: purified VIM-2, nitrocefin hydrolysis, epi-absorbance fluorescence; at 5.6 µM; hits give high values

Row | SMILES | inhibition
1 | COc1ccccc1OCCCC(=O)Nc1ccc2c(c1)OCCO2 | -2.36%
2 | CCCc1[nH]nc2c1C(c1ccc(Br)s1)C(C#N)=C(N)O2 (centres undefined) | 8.14% (active)
3 | COc1cc(CN2CCCC(C(=O)c3ccc(SC)cc3)C2)cc(Cl)c1O (centres undefined) | -0.31%
4 | COc1nc(N=C(N)N)nc2c(C)cccc12 | 14.3% (active)
5 | CCOC(=O)CSc1nc2ccc(C)cc2[nH]1 | 0.26%
6 | CCN1CCN(c2ccc(NC(=O)c3cnccn3)cc2)CC1 | 11.1% (active)
7 | Cc1cc(S(=O)(=O)NCc2ccccn2)c(Cl)cc1Cl | -1.51%
8 | CCn1ccnc1CNC(=O)CC1C(=O)NCCN1Cc1ccc(F)cc1Cl (centres undefined) | -4.36%
9 | COC(=O)Cc1cc(=O)oc2c(C)c(O)ccc12 | -5.11%
10 | CC(=O)Oc1ccc(-c2nc3c(C)cccc3c(=O)o2)cc1 | -0.68%
11 | c1ccc(-c2cc(-c3nnc4sc(-c5ccccn5)nn34)[nH]n2)cc1 | 6.5%
12 | C=CCOCCN(C)C1=NS(=O)(=O)c2ccccc21 | -0.19%
13 | Cc1cc2occ(CC(=O)NNC(=O)c3ccccc3F)c2cc1C | -1.98%
14 | O=C(Nc1nnc(C2CC2)s1)c1cc(Cl)sc1Cl | -3.26%
15 | Cc1cc(N2CCN(c3ccccc3)CC2)nc(N2CCOCC2)n1 | -1.05%
16 | Cc1cc(=O)oc(C)c1C(=O)NCCN(C)Cc1ccccc1 | -1.11%
17 | Cc1cc(NC(=O)c2ccc(F)cc2)ccc1NC(=O)c1ccco1 | -3.06%
18 | Fc1ccc(Br)cc1/C=N/n1cnnc1 | 1.26%
19 | Cc1ccc(C(=O)N/C(=C\c2ccc(F)cc2)C(=O)NCCN2CCOCC2)cc1 | -0.14%
20 | Nc1cccc2c1C(=O)N(Cc1nnc(-c3ccccc3Br)o1)C2=O | 13.6% (active)
21 | CCOC(=O)[C@@H]1[C@H]2COc3cc(OC)ccc3[C@H]2N2C(=O)N(c3ccc(F)cc3)C(=O)[C@]12C | -2.77%
22 | O=S(=O)(c1ccc(Br)cc1)N1CCC(c2nc3ccccc3[nH]2)CC1 | -4.39%
23 | CN(C)CCNc1ccc(-c2n[nH]c(=O)c3ccccc23)cc1[N+](=O)[O-] | 78.8% (active)
24 | CCCc1ccc(OCCNC(=O)c2ccccc2Br)cc1 | -1.47%

Row | SMILES | inhibition
25 | CC(=O)c1cccc(NC(=O)C2CCCN(S(=O)(=O)c3cccc4nonc34)C2)c1 (centres undefined) | -0.2%
26 | CC(C)Oc1ccc(CN2CCC(n3nccc3NC(=O)c3cccnc3)CC2)cc1 | -0.44%
27 | COc1cc(S(=O)(=O)N(Cc2cccs2)C2CC2)ccc1-n1cnnn1 | -1.52%
28 | Cc1cccc(N(C)C(=O)c2cc3c(=O)[nH]c4ccc(C)cc4c3s2)c1 | -1.79%
29 | N#Cc1cc([N+](=O)[O-])ccc1NCC1CCCO1 (centres undefined) | -4.39%
30 | COc1ccc(S(=O)(=O)N2CCN(C(=O)N(C)C)C2C)cc1 (centres undefined) | -2.86%
31 | Cc1cccc(NC(=S)NC(=O)c2ccc(Br)o2)c1 | -1.38%
32 | NC(=O)COc1ccc2c3c(c(=O)oc2c1)CCCCC3 | 7.97% (active)
33 | Oc1ccc(-c2cccc(-c3ccc(O)cc3)c2)cc1 | -2.2%
34 | CCCc1[nH]nc2c1C(C1CC=CCC1)C(C#N)=C(N)O2 (centres undefined) | 1.47%
35 | COc1ccc(C(=O)Nc2nc(-c3ccc(S(=O)(=O)N4CCOCC4)cc3)cs2)cc1 | -4.64%
36 | COc1ccc(C2=NS(=O)(=O)N(C)C(C(=O)N(C)Cc3ccccc3)=C2)cc1 | -0.5%
37 | O=C(N/N=C/c1ccc(Cl)c(Cl)c1)c1ccc2nc[nH]c2c1 | -1.16%
38 | CCCc1[nH]nc2c1C(c1c(C)nn(-c3ccccc3)c1Cl)C(C#N)=C(N)O2 (centres undefined) | -2.17%
39 | COc1cccc2c(=O)n(CC(=O)N3CCCCCC3)ccc12 | 1.04%
40 | Cc1ccc(C2CCN(C(=S)Nc3cccc(Cl)c3)C2)cc1 (centres undefined) | -1.21%
41 | CCOc1cc(/C=C2\SC(N3CCCCC3)=NC2=O)ccc1O | 14.9% (active)
42 | CCOc1ccc(NC(=O)CN2CCN(CC(=O)Nc3ccc(OC)cc3)CC2)cc1 | 0.38%
43 | O=C(O)CS/C(=C\c1ccc(F)cc1)c1nc2ccccc2s1 | 2.23%
44 | CCOC(=O)N1CCN(C(=O)C2CCN(c3ncnc4c3sc3cccc(F)c34)CC2)CC1 | 17.8% (active)
45 | Cc1noc(C)c1CSCC(=O)N(CCC(C)C)c1c(N)n(Cc2ccccc2)c(=O)[nH]c1=O | -3.06%
46 | COCCNC(=O)c1ccccc1NS(=O)(=O)c1ccc(C)c([N+](=O)[O-])c1 | 0.45%
47 | Cc1c2cnn(CC(=O)NCc3ccccn3)c(=O)c2c(C)n1Cc1ccc(Cl)cc1 | -1.23%
48 | Cc1nnc(SCC(=O)Nc2cccc(N)c2)n1-c1ccccc1 | -2.64%

Row | SMILES | inhibition
49 | Cc1cc(Cl)nc(NC(=O)Nc2cccc(Cl)c2)n1 | 1.05%
50 | CCN1CCCC1CNC(=O)c1cc2c(=O)n(C)c3ccccc3c2n1C (centres undefined) | 19.9% (active)
51 | NC(=O)c1cc2ccccc2o/c1=N/NC(=O)c1cccc(F)c1 | -3.88%
52 | CCc1cc(C(=O)c2ccc(OC)cc2)c(NC(=O)CN2CCN(C)CC2)s1 | 7.76% (active)
53 | CC1=NN(c2ccc(Cl)c(C(=O)O)c2)C(=O)/C1=C/c1ccc(-c2ccccc2[N+](=O)[O-])o1 | -1.65%
54 | O=C(NNC(=S)NCCCN1CCOCC1)c1ccncc1 | 6.22%
55 | Cn1c(=O)c(Sc2ccc(Cl)cc2)c(O)c2ccccc21 | -2.02%
56 | COc1cc(/C=C2/SC(=S)N(Cc3ccccc3)C2=O)cc(OC)c1O | 7.8% (active)
57 | Cc1cc(NC(=O)/C=C/C(=O)N(c2ccccc2C)C(C(=O)NC2CCCC2)c2ccc(F)cc2)no1 (centres undefined) | 1.56%
58 | Cc1nccc(-c2ccc(-n3c(C)ccc3C)cc2)n1 | -2.42%
59 | CCc1ccc(C2N3CC4([N+](=O)[O-])CN2CC([N+](=O)[O-])(C3)C4(C)C)cc1 (centres undefined) | -3.1%
60 | CC1CCCC(C)N1CCCNC(=O)c1cc2c(=O)n(C)c3ccccc3c2n1C (centres undefined) | 21.7% (active)
61 | COc1ccc(NC(=O)C2CCC(CNS(=O)(=O)c3csc(C(N)=O)c3)CC2)cc1OC (centres undefined) | 1.07%
62 | Cn1c(=O)c2c(nc(N3CCOCC3)n2CCNC2=NCCC2)n(C)c1=O | 16% (active)
63 | CCN1CCN(CCNC(=O)c2ccc3c(c2)NC(=O)/C(=C\c2ccc(OC)c(OC)c2)S3)CC1 | 23.2% (active)
64 | COc1ccc(/C=N/Nc2nc3ccccc3o2)cc1OC | -2.44%
65 | CCOc1c(OC)cccc1C(=O)NCC1(c2ccccc2)CCCC1 | -2.24%
66 | CCc1cc(=O)oc2cc(C)cc(OC(C)C(=O)O)c12 (centres undefined) | -2.35%
67 | Cc1cccc(CS(=O)(=O)c2ncc(Cl)c(C(=O)Nc3ccc(F)cc3)n2)c1 | -3.25%
68 | O=C1c2ccccc2C(=O)c2c1cccc2N1CCN(Cc2ccccc2)CC1 | -2.44%
69 | Cc1ccccc1OCCOc1ccc([N+](=O)[O-])cc1/C=N/n1cnnc1 | -0.56%
70 | CC(Oc1cc2oc(=O)c3c(c2cc1Cl)CCCC3)C(=O)NCc1ccncc1 (centres undefined) | 7.79% (active)
71 | CCC(c1nnnn1C(C)(C)C)N(Cc1cc2cccc(C)c2n2nnnc12)C1CCCC1 (centres undefined) | -3.3%
72 | COc1ccc(C(=O)N/N=c2\oc3ccccc3cc2C(N)=O)cc1 | -2.23%

Row | SMILES | inhibition
73 | Cc1ccc(S(=O)(=O)N(C)C)cc1NC(=O)c1n[nH]c(=O)c2ccccc12 | -0.87%
74 | COc1ccccc1CNC(=O)C1CCN(C(=O)[C@@H]2Cc3ccccc3CN2)CC1 | -1%
75 | CSCC[C@H](NC(=O)OC(C)(C)C)C(=O)N/N=C/c1cc2ccc(C)cc2nc1Cl | 0.5%
76 | CCc1cc(=O)oc2cc(C)cc(OCC(=O)N3CCC[C@@H]3C(=O)O)c12 | 14.5% (active)
77 | O=[N+]([O-])c1ccccc1/C=C/CN1CCCC(CO)C1 (centres undefined) | -0.68%
78 | O=C(O)CCCn1c(=O)c2cccn2c2ccc(F)cc21 | -1.43%
79 | O=C(COc1cc2oc(=O)c3c(c2cc1Cl)CCC3)NCCCN1CCOCC1 | 27.2% (active)
80 | Cc1cnc(C(=O)OCc2c(C)cc(C(C)(C)C)cc2C)cn1 | 0.21%
81 | COc1ccc(-c2csc3ncnc(N4CCN(S(=O)(=O)c5ccccc5C#N)CC4)c23)cc1 | -2%
82 | Cc1ccn2c(c1)nc(=O)c1cc(S(=O)(=O)N3CCC(C)CC3)ccc12 | 3.01%
83 | CC1CC(NC(=O)/C(C#N)=C/c2ccc[nH]2)CC(C)(C)C1 (centres undefined) | -3.17%
84 | O=C(Nc1ccc(S(=O)(=O)N2CCCCC2)cc1)c1cnccn1 | -1.24%
85 | CCC1CCCCN1CCCNC(=O)Cn1nc(-c2ccccc2)ccc1=O (centres undefined) | -1.79%
86 | Cc1ccc(Oc2nc(-c3ccccn3)nc3ccccc23)cc1 | -1.45%
87 | CCNC(=O)c1c(O)c2cccc3c2n(c1=O)CC3 | 1.77%
88 | CCN1CCN(C(=O)Cn2nc(C)n3c(cc4c(OC)cccc43)c2=O)CC1 | 28.3% (active)
89 | COc1ccc(C(=O)NCCNc2ccc([N+](=O)[O-])cn2)cc1 | 0.89%
90 | CCCCNC(=S)NNC(=O)c1cc(C)on1 | 9.24% (active)
91 | CCN(CC)c1ccc2cc(C(N)=O)/c(=N\NC(=O)c3ccncc3)oc2c1 | 17.2% (active)
92 | NC(N)=Nc1nc(-c2ccccc2)c2cc(Cl)ccc2n1 | 9.54% (active)
93 | O=C(N/N=C/c1cccc([N+](=O)[O-])c1)C1CC(=O)N(c2ccc(Br)cc2)C1 (centres undefined) | -1.97%
94 | COc1ccc(OCCn2ccnc2C)cc1 | 0.01%

— PubChem BioAssay AID1527 (The Scripps Research Institute Molecular Screening Center, 2009)
